Screen size: about 5,500 compounds; about 2,000 (36%) were called active. Not shown: some 18% with an inconclusive outcome. Rule as the data show it: active = normalized growth mostly below about 0.91 (no sharp cut-off); inconclusive = no clear call, values can overlap the other calls; inactive = mostly above about 0.92. This is one part of the list.
Experiment: chemical genetic growth profiling, strain panel (AID 1159580);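 also: tested at 20 µM; growth read once vehicle control cultures reached saturation at 30 °C; 1 = growth at the plate median or of vehicle wells; lower values mean less growth of the strain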
Settings: growth OD

Measured: normalized growth

OC[C@@H]1CCCN2CCCC[C@H]12
inactive: S. cerevisiae deletion strains, locus YJR066W, strain TOR1, active compounds read low 0.967 | S. cerevisiae deletion strains, locus YJR075W, strain HOC1, active compounds read low 1.02 | S. cerevisiae deletion strains, locus YKL009W, strain mrt4, active compounds read low 1.02 | S. cerevisiae deletion strains, locus YKL068W, active compounds read low 1.01 | S. cerevisiae deletion strains, locus YKL085W, strain MDH1 (second series), active compounds read low 1 | S. cerevisiae deletion strains, locus YKL085W, strain MDH1, active compounds read low 1 | S. cerevisiae deletion strains, locus YKL160W, strain elf1, active compounds read low 1.02 | S. cerevisiae deletion strains, locus YKR001C, strain vps1, active compounds read low 1.01 | S. cerevisiae deletion strains, locus YKR026C, strain gcn3, active compounds read low 1.06 | S. cerevisiae deletion strains, locus YKR091W, strain srl3, active compounds read low 1.02 | S. cerevisiae deletion strains, locus YLL001W, strain dnm1, active compounds read low 0.995 | S. cerevisiae deletion strains, locus YLL026W, active compounds read low 1.03 | S. cerevisiae deletion strains, locus YLL041C, strain sdh2, active compounds read low 1.01 | S. cerevisiae deletion strains, locus YLR027C, strain aat2, active compounds read low 1.02 | S. cerevisiae deletion strains, locus YLR039C, strain RIC1, active compounds read low 1.02 | S. cerevisiae deletion strains, locus YLR058C, strain SHM2, active compounds read low 1.01 | S. cerevisiae deletion strains, locus YLR102C, strain apc9, active compounds read low 1.01 | S. cerevisiae deletion strains, locus YLR113W, strain HOG1, active compounds read low 1.01 | S. cerevisiae deletion strains, locus YLR221C, strain rsa3, active compounds read low 1.02 | S. cerevisiae deletion strains, locus YLR258W, strain gsy2, active compounds read low 1.04 | S. cerevisiae deletion strains, locus YLR262C, strain YPT6 (second series), active compounds read low 1.04 | S. cerevisiae deletion strains, locus YLR262C, strain YPT6, active compounds read low 1.06 | S. cerevisiae deletion strains, locus YLR268W, strain sec22, active compounds read low 1.03 | S. cerevisiae deletion strains, locus YLR320W, strain mms22, active compounds read low 0.99 | S. cerevisiae deletion strains, locus YLR330W, strain CHS5, active compounds read low 0.98 | S. cerevisiae deletion strains, locus YLR342W, strain FKS1 (second series), active compounds read low 0.977 | S. cerevisiae deletion strains, locus YLR342W, strain FKS1, active compounds read low 1.03 | S. cerevisiae deletion strains, locus YLR357W, strain rsc2, active compounds read low 1.02 | S. cerevisiae deletion strains, locus YLR370C, strain arc18, active compounds read low 1.03 | S. cerevisiae deletion strains, locus YLR371W, strain rom2, active compounds read low 1.01 | S. cerevisiae deletion strains, locus YLR384C, strain iki3, active compounds read low 1.03 | S. cerevisiae deletion strains, locus YLR418C, strain cdc73, active compounds read low 1.03 | S. cerevisiae deletion strains, locus YML016C, strain PPZ1, active compounds read low 1 | S. cerevisiae deletion strains, locus YML032C, strain rad52, active compounds read low 0.995 | S. cerevisiae deletion strains, locus YML120C, strain ndi1, active compounds read low 1.03 | S. cerevisiae deletion strains, locus YML124C, strain tub3, active compounds read low 1 | S. cerevisiae deletion strains, locus YMR058W, strain fet3, active compounds read low 1.03 | S. cerevisiae deletion strains, locus YMR078C, strain ctf18, active compounds read low 1.01 | S. cerevisiae deletion strains, locus YMR125W, strain sto1, active compounds read low 1.05 | S. cerevisiae deletion strains, locus YMR129W, active compounds read low 1.04 | S. cerevisiae deletion strains, locus YMR205C, strain PFK2, active compounds read low 1.01 | S. cerevisiae deletion strains, locus YMR223W, strain ubp8, active compounds read low 1 | S. cerevisiae deletion strains, locus YMR231W, strain pep5, active compounds read low 1.04 | S. cerevisiae deletion strains, locus YMR263W, strain SAP30, active compounds read low 0.999 | S. cerevisiae deletion strains, locus YMR307W, strain GAS1, active compounds read low 1 | S. cerevisiae deletion strains, locus YNL067W, strain RPL9B, active compounds read low 1 | S. cerevisiae deletion strains, locus YNL071W, strain lat1, active compounds read low 1.03 | S. cerevisiae deletion strains, locus YNL183C, strain NPR1, active compounds read low 0.964 | S. cerevisiae deletion strains, locus YNL209W, strain ssb2, active compounds read low 1.02 | S. cerevisiae deletion strains, locus YNL233W, strain BNI4, active compounds read low 1.01 | S. cerevisiae deletion strains, locus YNL248C, strain rpa49, active compounds read low 1.03 | S. cerevisiae deletion strains, locus YNL250W, strain rad50, active compounds read low 1.03 | S. cerevisiae deletion strains, locus YNL271C, strain bni1, active compounds read low 1 | S. cerevisiae deletion strains, locus YNL298W, strain CLA4, active compounds read low 1.01 | S. cerevisiae deletion strains, locus YNL307C, strain MCK1, active compounds read low 1.03 | S. cerevisiae deletion strains, locus YNL322C, strain KRE1 (second series), active compounds read low 1.04 | S. cerevisiae deletion strains, locus YNL322C, strain KRE1, active compounds read low 1 | S. cerevisiae deletion strains, locus YNR049C, strain mso1, active compounds read low 1.03 | S. cerevisiae deletion strains, locus YNR052C, strain pop2, active compounds read low 1.01 | S. cerevisiae deletion strains, locus YOL006C, strain TOP1, active compounds read low 1.06 | S. cerevisiae deletion strains, locus YOL012C, strain htz1 0.808 | S. cerevisiae deletion strains, locus YOL147C, strain pex11, active compounds read low 1.02 | S. cerevisiae deletion strains, locus YOR001W, strain rrp6, active compounds read low 1.02 | S. cerevisiae deletion strains, locus YOR061W, strain CKA2, active compounds read low 1.01 | S. cerevisiae deletion strains, locus YOR069W, strain VPS5, active compounds read low 1.01 | S. cerevisiae deletion strains, locus YOR070C, strain gyp1, active compounds read low 1.04 | S. cerevisiae deletion strains, locus YOR080W, strain dia2, active compounds read low 1.03 | S. cerevisiae deletion strains, locus YOR083W, strain WHI5, active compounds read low 0.97 | S. cerevisiae deletion strains, locus YOR106W, strain vam3, active compounds read low 1.05 | S. cerevisiae deletion strains, locus YOR136W, strain idh2, active compounds read low 1.03 | S. cerevisiae deletion strains, locus YOR144C, strain elg1, active compounds read low 1.01 | S. cerevisiae deletion strains, locus YOR184W, strain ser1, active compounds read low 1.02 | S. cerevisiae deletion strains, locus YOR231W, strain MKK1, active compounds read low 1.03 | S. cerevisiae deletion strains, locus YOR265W, strain rbl2, active compounds read low 1.01 | S. cerevisiae deletion strains, locus YOR270C, strain vph1, active compounds read low 1.14 | S. cerevisiae deletion strains, locus YOR290C, strain snf2, active compounds read low 1.04 | S. cerevisiae deletion strains, locus YOR316C, strain cot1, active compounds read low 1.01 | S. cerevisiae deletion strains, locus YPL051W, strain arl3, active compounds read low 1.04 | S. cerevisiae deletion strains, locus YPL055C, strain LGE1, active compounds read low 1.01 | S. cerevisiae deletion strains, locus YPL078C, strain atp4, active compounds read low 1.04 | S. cerevisiae deletion strains, locus YPL106C, strain sse1, active compounds read low 1.03 | S. cerevisiae deletion strains, locus YPL240C, strain hsp82, active compounds read low 1.04 | S. cerevisiae deletion strains, locus YPL241C, strain CIN2, active compounds read low 1 | S. cerevisiae deletion strains, locus YPL256C, strain CLN2, active compounds read low 1.01 | S. cerevisiae deletion strains, locus YPR119W, strain clb2, active compounds read low 1.02 | S. cerevisiae deletion strains, locus YPR141C, strain kar3, active compounds read low 1.01 | S. cerevisiae deletion strains, locus YPR163C, strain tif3, active compounds read low 1.01 | S. cerevisiae deletion strains, locus YPR167C, strain met16, active compounds read low 1.01 | S. cerevisiae deletion strains, strain wtn01, active compounds read low 1.03 | S. cerevisiae strains, strain wild type, active compounds read low 0.979
